Growth data for 12 molecules are collected here from PubChem BioAssay (NCI).

The structures appear in SMILES notation. The panel holds about 83,000 compounds, 20% with a hit somewhere; the sample as a whole holds those more often.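 96-well plates, one dose, 48 hours. Percent growth reported; active if below 10.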 A number with no mark means an inactive call. Calls of active or inactive are those of the source.

What all share (test): NCI-60 one-dose screen, 48 h (100 = growth as untreated, 0 = no growth, -100 = all killed)
Common to all, as to details: 10 µM unless noted

The test system of test [1] is SR leukemia.
Test [2] relates to RPMI-8226 leukemia.
Test [3] concerns OVCAR-8 ovarian.
Test [4] has as its system OVCAR-5 ovarian.
For test [5], the system named is OVCAR-4 ovarian.
For test [6], the system named is SK-OV-3 ovarian.
For test [7], the system named is IGROV1 ovarian.
Test [8] relates to OVCAR-3 ovarian.
Test [9] has as its system HS 578T breast.
In test [10] the test system is NCI/ADR-RES ovarian.

For `COc1ccc(NC(=O)c2ccoc2COc2ccccc2)cc1`, the growth was 88.4% in test [1]; 91.8% in test [2]; 100% in test [3]; 95.8% in [4]; 101% in [5]; 106% in test [6]. The growth was 91.2% in [7], 109% in test [8], 99.7% in [9] and 93% in [10].

`N#CC1=C(N)Oc2ccc3ccccc3c2C1c1ccccc1` (stereo not given): the growth was 25.1% in test [1]; 21.8% in test [2]; 49.8% in test [3]; 55.8% in [4]; 73.6% in [5]; 47.2% in [6]. Moreover, the growth in test [7] was 25.5%; in test [8], 18.4%; in test [9], 23.8%; in test [10] it was 8.41% (active).

As for `COc1ccc(C2NC(=O)Nc3ccccc32)c(OC)c1` (stereo not given), the growth in test [1] is 91.7%; in test [2] it was 108%; in test [3] it was 101%; in test [4], 112%; in [5] it was 105%; in test [6], 95.3%. In addition, the growth in test [7] was 98.2%; in test [8], 112%; in test [9] it was 94.8%; in [10] it was 99%.

As to `CCCCCCCCNc1cccc2c1C(=O)c1ccccc1C2=O`, the growth was 108% in test [1]; 105% in test [2]; 111% in test [3]; 105% in test [4]; 103% in test [5]; 108% in test [6]. In addition, the growth is 105% in test [7], 92.6% in test [8], 95.7% in [9] and 112% in test [10].

Take `Nc1c(C(=O)Nc2c(Cl)cccc2Cl)sc2nc3c(cc12)CCCC3`: the growth is 12% in [1]; 93.4% in [2]; 84.9% in test [3]; 105% in test [4]; 89.9% in test [5]; 83.3% in [6]. Further, the growth was 79.5% in test [7], 64% in test [8], 82.3% in test [9] and 60.8% in test [10].

As to `Cn1cc(-c2csc(-c3cn(CCNC(=O)OC(C)(C)C)c4ccc(F)cc34)n2)c2cccnc21`, the growth in [1] was 65.3%; in test [2] it was 34.4%; in [3], 37.9%; in test [4], 95.3%; in [5] it was 43.8%; in test [6] it was 96.6%. Besides, the growth in [7] was 49.4%; in test [8], 75.5%; in [9] it was 84.3%; in [10] it was 43.8%.

For `NCCn1cc(-c2nc(-c3c[nH]c4ncccc34)cs2)c2ccccc21`, the growth in test [1] is 62.6%; in test [2] it was 78.1%; in test [3], 86.7%; in test [4], 102%; in test [5] it was 68.2%; in test [6], 82.2%. The growth is 50.2% in test [7], 90.8% in test [8], 84.4% in [9] and 98.1% in [10].

Take `O=C(/C(=C(\C(=O)c1ccccc1)c1ccccc1)c1ccccc1)c1ccccc1`: the growth was 31.6% in [1]; 18.7% in test [2]; 41.6% in test [3]; 100% in test [4]; 55.8% in [5]; 82.5% in [6]. Further, the growth is 69% in test [7], 40.8% in [8], 76.6% in test [9] and 45.4% in test [10].

On to `CCOC(=O)c1ccc2c(c1)[n+](=O)c(C(=O)C1CCCS1)c(C(F)(F)F)n2[O-]` (stereo not given), for which the growth in [1] was -42.8% (active); in [2], -45.3% (active); in test [3], -36.4% (active); in test [4], -79.8% (active); in test [5] it was -83.3% (active); in [6] it was -97.6% (active). For the same molecule, the growth is -60.3% (active) in test [7], -96.6% (active) in test [8], -10.8% (active) in test [9] and -70.4% (active) in test [10].

For `COc1ccc2c(c1)c(-c1nc(-c3cn(C)c4ncccc34)cs1)cn2CCN`, the growth in test [1] is 27.4%; in test [2] it was 75.8%; in test [3], 71.1%; in test [4], 78.1%; in [5], 41.1%; in test [6] it was 94.9%. In addition, the growth is 41.8% in test [7], 88.8% in test [8], 85.6% in test [9] and 88.1% in test [10].

On to `Nc1ccc(Cl)cn1`, for which the growth in test [1] was 113%; in test [2] it was 101%; in test [3] it was 101%; in test [4], 101%; in [5], 97.4%; in test [6] it was 93.6%. The growth in test [7] was 104%; in [8] it was 106%; in test [9], 99.7%; in [10], 98.7%.

For `COc1cccc(-c2nn(-c3ccccc3)cc2-c2ccnc(NCCNS(=O)(=O)c3ccc(Cl)cc3)c2)c1`, the growth is -5.49% (active) in test [1]; 9% (active) in [2]; 31.1% in test [3]; 56.2% in [4]; 35.9% in [5]; 44.9% in [6]. In addition, the growth was 39.3% in [7], 40.6% in [8], 54.3% in test [9] and 27.9% in test [10].
